# Reference: PubChem BioAssay (NCI)
# Compounds without any hit were thinned out: in the full panel of roughly 83,000, 20% have a hit.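 Results are percent growth after 48 hours of single-concentration exposure. 100 means growth as in untreated cells, lower positive values show inhibition; negative values down to -100 show cell death.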 Calls of active or inactive are those of the source. The calls were made as follows: active = growth percent below 10; inactive = the rest.
# Test system: HL-60(TB) leukemia
# Assay: NCI-60 one-dose screen, 48 h (100 = growth as untreated, 0 = no growth, -100 = all killed)
# Settings: 10 µM unless noted
row,SMILES,growth
1,Cn1c(=O)c2[nH]c(CC(=O)O)nc2n(C)c1=O,110% (inactive)
2,CCOc1ccc(-n2nc(C(=O)Nc3ccccc3)nc2-c2cc(OC)c(OC)c(OC)c2)cc1,32.9% (inactive)
3,CC(=O)c1cc2c(N)c(C(=O)Nc3cccc4ccccc34)sc2nc1C,-10.7% (active)
4,O=C(O)COc1c(Cl)cc([N+](=O)[O-])cc1Cl,87.1% (inactive)
5,C=CC(=O)Nc1cccc(-c2nc(SC)nc(NCCc3ccc(OC)c(OC)c3)c2C#N)c1,25.6% (inactive)
6,c1ccc([P+](c2ccccc2)(c2ccccc2)c2ccc3c4ccc([P+](c5ccccc5)(c5ccccc5)c5ccccc5)c5cccc(c6cccc2c63)c54)cc1,11.2% (inactive)
7,Cn1cc(-c2nc(-c3c[nH]c4c(Cl)nccc34)cs2)c2ccccc21,83.3% (inactive)
8,COc1ccc(C2=NN(C(=O)c3ccc(S(C)(=O)=O)cc3)C(c3ccc(OC)c(OC)c3)C2)c(OC)c1 (centres undefined),69% (inactive)
9,CCCCC[C@H]1C/C=C2/C(=O)C(Cl)=C[C@@H]2C/C=C\CCCC(=O)O[C@@H](CCCCC)C/C=C2/C(=O)C(Cl)=C[C@@H]2C/C=C\CCCC(=O)O1,-19.1% (active)
10,O=C1c2cc3c(cc2-c2c1c1ccc(F)cc1c(=O)n2CCCNCCO)OCO3,-58.1% (active)
11,O=S(=O)(Nc1cc(F)cc(Cl)c1)c1ccc(-c2cnc(C3CC3)o2)cc1,7.71% (active)
12,C[C@@H]1C[C@@H]([C@@H](CC2CC(=O)NC(=O)C2)OC(=O)CC(=O)c2ccccc2)C(=O)[C@@H](C)C1,13% (inactive)
13,O=C(Nc1ccc(Br)cc1)C1=NCCCCN1,98% (inactive)
14,COC(=O)c1cc(=O)nc(N/N=C/c2ccc(C)cc2)s1,105% (inactive)
15,CC(C)[C@]12O[C@H]1[C@@H]1O[C@]13[C@]1(O[C@H]1C[C@H]1C4=C(CC[C@@]13C)C(=O)OC4)[C@@H]2OC(=O)CN(C)C,-24.3% (active)
16,O=C(Nc1cccc(-n2cc(-c3ccncc3)c(-c3cc(O)cc(Cl)c3)n2)c1)Nc1ccc(Cl)c(Cl)c1,-23.4% (active)
17,CCCCCCCC(=O)SCC/C=C/[C@@H]1CC(=O)NCc2cc(ccn2)C2=N[C@@](C)(CS2)C(=O)N[C@@H](C(C)C)C(=O)O1,22.6% (inactive)
18,CN(CCOc1ccc(CC2SC(=O)NC2=O)cc1)c1ccccn1 (centres undefined),128% (inactive)
19,Cn1ccnc1C(=O)/C=C/c1ccc(CC(=O)NC2CCCCC2)cc1,68.1% (inactive)
20,c1ccc(C2NCCNC2c2ccccc2)cc1 (centres undefined),103% (inactive)

row,SMILES,growth
1,CNC(=O)NCC1OC(n2cnc3c(NC(=O)Nc4ccccc4)ncnc32)C2OC(C)(C)OC12 (centres undefined),83.9% (inactive)
2,COc1ccc(-c2c(C(=O)NS(C)(=O)=O)n(Cc3cccc(C(F)(F)F)c3)c3ccccc23)cc1,102% (inactive)
3,COc1ccc2ccccc2c1/C=N/N1CCCCC1,94.3% (inactive)
4,CS(=O)(=O)c1cccnn1,108% (inactive)
5,O=C1NC(=O)/C(=C/c2ccc(Cl)cc2Cl)N1,97% (inactive)
6,Nc1ccc([N+](=O)[O-])cc1N=C/C=C/c1ccccc1,9.14% (active)
7,O=C(NCCO)Nc1ccc(-c2nc(N3CCOCC3)c3cccn3n2)cc1,24.2% (inactive)
8,N#C/C(=C\c1ccc(-c2ccc(Cl)cc2)o1)c1nc(-c2ccco2)cs1,92.3% (inactive)
9,ClC1=C(Cl)C(Cl)=C(Cl)C1=Cc1ccc(Cl)cc1Cl,-12.7% (active)
10,NC(=S)N/N=C/c1ncccc1O,-23.2% (active)
11,CN1CCN(c2ccc(NC3=C(Cl)C(=O)c4ncccc4C3=O)cc2C#N)CC1,-26.3% (active)
12,COC(=O)[C@]12CC[C@@H](C)[C@H](C)[C@@H]1C1=CC[C@@H]3[C@@]4(C)C[C@@H](OC(C)=O)[C@H](O)[C@@](C)(CO)[C@@H]4[C@H](O)C[C@@]3(C)[C@]1(C)CC2,-56.6% (active)
13,CN(C)CCCNc1nc(-c2cccc(C(Cl)(Cl)Cl)c2)nc(C(Cl)(Cl)Cl)n1,105% (inactive)
14,Cc1sc2nc3c4ccccc4c(NCCCN(C)C)nn3c(=O)c2c1C,-71% (active)
15,NCCCCCNc1noc(Cc2c[nH]c3cc(Br)ccc23)n1,-48.8% (active)
16,CN(C)CCN(C)CC(C)(C)C(=O)/C=C/c1ccc(Cl)cc1,0.343% (active)
17,CCCCCCCCCCNC(=O)CCl,95.8% (inactive)
18,COc1cccc(Oc2ccccc2NC(=O)CNC(=O)c2cccc3ccccc23)c1,-25.2% [5 µM] (active)
19,Cc1cc(C)n(C(=O)c2nn(-c3ccc(Cl)cc3)cc2O)n1,39.8% (inactive)
